PubChem BioAssay (NCATS)
Results filed as inconclusive are left out. Calls of active or inactive are those of the source. Unless noted, the call rests on the fitted dose curve; in most records, active means well fitted curve in the direction sought with a large enough effect; inconclusive means small, poorly fitted or top-dose-only effect, or another doubt; inactive means no such curve, though single readings can be large; an effect the other way counts as inactive or inconclusive.

How the values were obtained:
[1] = target: Lysosomal acid glucosylceramidase (Homo sapiens) (UniProt P04062); assay: Glucocerebrosidase-p2 (AID 348; in the data active means potency below about 10 µM; further: potency means the concentration at half of the fitted maximal effect); details: purified GBA, blue fluorogenic substrate, 40 min
How it was run: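 Normal human glucocerebrosidase (0.2 nM) with blue fluorogenic substrate (80 uM final) in citrate/phosphate pH 5.9 with 10mM sodium taurocholate, 0.01% tween-20; 40 min RT, NaOH/glycine stop; fluorescence Ex 365/Em 440; AC50 from a titration from 0.6 nM upwards.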

[2] = AP1 Signaling Pathway (AID 357; active means well fitted curve in either direction with a large enough effect, not every such curve was filed as active; further: on the % scale 0 is the no-effect control and ±100 the full control effect); details: ME-180 AP-1-bla reporter, EGF-induced, beta-lactamase ratio, 5 h; at 7.69 µM (top of the series) unless noted
How it was run: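 Modulation of EGF-driven AP-1 transcription was assessed with a beta-lactamase reporter in ME-180 cells. Compound and EC50 EGF were co-incubated 5 hours at 37 °C before 2.5-hour CCF4 loading at room temperature and dual-emission reading.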

[3] = target: Cytochrome P450 1A2 (Homo sapiens) (UniProt P05177); assay: p450-cyp1a2 (AID 410; calls by dose curve; further: potency means the concentration at half of the fitted maximal effect); details: recombinant CYP1A2, luciferin-ME demethylation, luminescence; series mostly up to 57 µM
How it was run: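 O-Demethylation of luciferin 6' methyl ether by human CYP1A2 is monitored as luciferase luminescence. Substrate sits at Km (100uM); enzyme is 20nM. Values are scaled to 57 uM furafylline as maximal inhibition.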

[4] = NFAT Signaling Pathway (AID 444; active means well fitted curve in either direction with a large enough effect, not every such curve was filed as active;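 further: carbachol stimulus at about its EC50 of 1 µM final; on the % scale 0 is the no-effect control and ±100 the full control effect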); details: Jurkat NFAT-bla M1, carbachol, beta-lactamase ratio, 5 h; at 7.69 µM (top of the series) unless noted
How it was run: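 Jurkat cells carrying an NFAT-driven β-lactamase reporter and co-transfected muscarinic M1 receptor were treated with compound plus carbachol (1 uM final, an EC50 level) for 5 h at 37 °C. CCF4 loading followed for 1 h at RT; 460/530 nm ratio gave %activity.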

[5] = target: Glucocorticoid receptor (Homo sapiens) (UniProt P04150); assay: GR-GFP Redistribution (AID 450;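 active means compounds whose dose series gives a full or clear partial fitted curve of increased nuclear translocation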; further: potency means the concentration at half of the fitted maximal effect); details: U2OS GR-GFP nuclear translocation, laser cytometry, 2 h
[6] = target: Glucocorticoid receptor (Homo sapiens) (UniProt P04150); assay: GR-EFC Redistribution (AID 451; calls by dose curve; further: potency means the concentration at half of the fitted maximal effect); details: CHO-K1 GR-EFC translocation, beta-gal luminescence, 2 h
How it was run: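 CHO-K1 cells stably expressing nuclear-localized β-gal enzyme acceptor and GR fused C-terminally to the enzyme donor fragment; ligand-driven nuclear translocation restores β-gal by complementation. Compounds titrated up to 46 uM final, 2 h at 37 °C; luminescence read.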

[7] = target: Mitogen-activated protein kinase 10 (Mus musculus) (UniProt Q61831); assay: JNK3 AlphaScreen Assay (AID 530; active means well fitted curve in either direction with a large enough effect, not every such curve was filed as active;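 further: kinase came from lysate of stimulated human HepG2 cells; signal reports phosphorylation of biotinylated GST-cJun 1-79 at Ser73 with 10 µM ATP; on the % scale 0 is the no-effect control and ±100 the full control effect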); details: JNK3 lysate, c-Jun phosphorylation; series mostly up to 57.1 µM
How it was run: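 Phosphorylation of biotinylated GST-cJun(1-79) at Ser73 is measured by AlphaScreen proximity luminescence. Enzyme is JNK3 in HepG2 lysates activated with interleukin-1beta and tumor necrosis factor alpha; ATP is 10 uM final.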

[8] = target: 3',5'-cyclic-AMP phosphodiesterase 4B (Homo sapiens) (UniProt Q07343); assay: qHTS Assay for Inhibitors of PDE-IV (AID 607; active means well fitted activation curve with a large enough effect in the main read-out, with a control signal flat, not every such curve was filed as active; further: % of control where 0% means no effect); details: HEK293 ACTOne CNG channel cells, membrane potential fluorescence; series mostly up to 22.9 µM
How it was run: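 ACTOne HEK293 cells carry a modified cAMP-gated CNG channel and express endogenous PDE4; plated 1000 cells/well, compounds up to 22.9 uM final. Membrane-potential dye fluorescence (ex 535/em 590) was read; parental cells received 10 uM forskolin + 100 uM RO 20-1724.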

[9] = qHTS Assay for Lipid Storage Modulators (AID 1519; calls by dose curve); details: Drosophila S3 cells, BODIPY lipid droplet/cell ratio, laser cytometry, cells loaded with oleic acid; for activity change, negative = inhibition: at 57.5 µM (top of the series)
How it was run: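 Cells seeded at 5,000 per well were treated with compounds over a concentration series and loaded with oleic acid (400 uM, as added). Lipid droplet fluorescence (488 nm excitation, 500-530 nm channel) was read by laser-scanning cytometry and normalized to 20 uM Triacsin C.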

[10] = target: Dual specificity protein kinase CLK4 (Homo sapiens) (UniProt Q9HAZ1); assay: qHTS Assay for Inhibitors of CDC-like Kinase 4 (Kinase-Glo Assay) (AID 1770); details: recombinant Clk4, Kinase-Glo ATP depletion luminescence; series mostly up to 66.7 µM; further: nearly all actives have a fitted effect of over 65% in size; further: potency means the concentration at half of the fitted maximal effect
How it was run: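 Recombinant human Clk4 (25 nM) phosphorylated RS repeat peptide (100 uM) with 1 uM ATP in Tris pH 7.5/MgCl2/EGTA/DTT/Triton buffer for 4.5 h at room temperature. Residual ATP was quantified by Kinase-Glo luciferase luminescence.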

[11] = target: Dual specificity protein kinase CLK4 (Homo sapiens) (UniProt Q9HAZ1); assay: qHTS Assay for Inhibitors of CDC-like Kinase 4 (ADP-Glo Assay) (AID 1771); details: recombinant CLK4, ADP-Glo luminescence; series mostly up to 80 µM; further: nearly all actives have a fitted effect of over 70% in size; further: potency means the concentration at half of the fitted maximal effect
How it was run: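 Compounds are pin-transferred onto substrate mix (100 uM RS peptide, 1 uM ATP), then 25 nM Clk4 is added. After 1 hr at room temperature, ADP-Glo reagent runs 45 min, detection reagent 30 min, then luminescence is read.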

[12] = target: Dual specificity protein kinase CLK4 (Homo sapiens) (UniProt Q9HAZ1); assay: qHTS Assay for Inhibitors of CDC-like Kinase 4 (ADP-FP Assay) (AID 1795); details: Transcreener ADP fluorescence polarization; series mostly up to 50 µM; further: nearly all actives have a fitted effect of over 60% in size; further: potency means the concentration at half of the fitted maximal effect
How it was run: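 Recombinant human Clk4 (6.25 nM) phosphorylated RS repeat peptide (100 uM) with 1 uM ATP in Tris pH 7.5/MgCl2/EGTA/DTT/Triton buffer for one hour. ADP was quantified by Transcreener competitive fluorescence polarization against an ADP calibration curve.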

[13] = target: Ubiquitin carboxyl-terminal hydrolase 1 (Homo sapiens) (UniProt O94782); assay: Inhibitors of USP1/UAF1: Pilot qHTS (AID 504865); details: purified USP1/UAF1, Ub-rhodamine cleavage fluorescence; series mostly up to 54.9 µM;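 further: rhodamine fluorescence freed from ubiquitin-rhodamine substrate followed over time; top concentration of the series differs between compounds; on the % scale 0 is the no-effect control and ±100 the full control effect; nearly all actives have a fitted effect of over 35% in size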
How it was run: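 USP1/UAF1 complex (1nM) preincubated with compound 15 min at room temperature, then Ub-Rho substrate (150nM final) added. Fluorescence read kinetically at 480/540 nm, 6 reads every 60 seconds. Buffer: 50mM HEPES pH 7.8, 0.5mM EDTA, 0.1 mg/ml BSA, 1mM TCEP, 0.01% Tween-20.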

[14] = Primary qHTS for small molecule stabilizers of the endoplasmic reticulum resident proteome: Secreted ER Calcium Modulated Protein (SERCaMP) assay (AID 1508630); details: SH-SY5Y GLuc-SERCaMP (Gaussia luciferase released on ER calcium loss) secretion, thapsigargin, luminescence; series mostly up to 38.4 µM; further: on the % scale 0 is the no-effect control and ±100 the full control effect
How it was run: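 The SH-SY5Y reporter protocol was run at 3 concentrations up to 38.3 uM (primary) or 11 concentrations (follow-up): 16 h compound, 100 nM thapsigargin for 4 h, then extracellular luciferase luminescence.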

[15] = target: Cytochrome P450 3A4 (Homo sapiens) (UniProt P08684); assay: qHTS Assay for Inhibitors and Substrates of Cytochrome P450 3A4 (AID 884); details: recombinant CYP3A4, Luciferin-PPXE luminescence; series mostly up to 57.1 µM; further: potency means the concentration at half of the fitted maximal effect; nearly all actives have a fitted effect of over 50% in size
How it was run: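 Luminescent readout of luciferin produced by CYP3A4 (20 nM) dealkylation of Luciferin-PPXE, 25 uM (its KM). NADPH-driven reaction ran 60 min at RT after 10 min compound preincubation; data scaled to 57 uM ketoconazole as 100% inhibition.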

[16] = target: Cytochrome P450 3A4 (Homo sapiens) (UniProt P08684); assay: qHTS Assay for Activators of Cytochrome P450 3A4 (AID 885); details: recombinant CYP3A4, Luciferin-PPXE luminescence, 60 min; series mostly up to 57.1 µM; further: nearly all actives have a fitted effect of over 65% in size
How it was run: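 CYP3A4 activity: Luciferin-PPXE O-dealkylation, 25uM substrate, 200mM KPO4, RT throughout. Read-out is luciferase luminescence; higher values reflect activation.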

[17] = target: Cytochrome P450 2D6 (Homo sapiens) (UniProt P10635); assay: qHTS Assay for Inhibitors and Substrates of Cytochrome P450 2D6 (AID 891); details: recombinant CYP2D6, luciferin-ME EGE luminescence; series mostly up to 57.1 µM; further: potency means the concentration at half of the fitted maximal effect; nearly all actives have a fitted effect of over 60% in size
How it was run: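 Luminescent read-out of luciferin formed by 5 nM human CYP2D6 demethylating 30 uM Luciferin-ME EGE (Km level) over 60 min at room temperature after NADPH regeneration addition. Data normalized to full inhibition by 1.43 uM quinidine.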

[18] = target: Cytochrome P450 2C19 (Homo sapiens) (UniProt P33261); assay: qHTS Assay for Inhibitors and Substrates of Cytochrome P450 2C19 (AID 899); details: recombinant CYP2C19, luciferin-H EGE luminescence; series mostly up to 57.1 µM; further: potency means the concentration at half of the fitted maximal effect; nearly all actives have a fitted effect of over 60% in size
How it was run: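 NADPH-dependent conversion of Luciferin-H EGE (10uM, at KM) by 5nM enzyme in 50mM KPO4, 60 min at 37C following 10 min compound preincubation. Stopped with luciferin detection buffer; luminescence read after 20 min.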

[19] = Stat Signaling Pathway (AID 446; active means well fitted curve in either direction with a large enough effect, not every such curve was filed as active); details: ME-180 (cervical carcinoma) SIE beta-lactamase reporter, IL-6 stimulated, 5 h; at 7.69 µM (top of the series) unless noted
How it was run: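 Compound effects on IL-6-induced STAT reporter activity were measured in ME-180 cells. After overnight culture, cells were co-treated with 40 pM IL-6 for 5 hrs before beta-lactamase substrate loading at room temperature.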

[20] = measured here: cell count channel max response
[21] = measured here: lipid channel max response

3',5'-cyclic-AMP phosphodiesterase 4B (Homo sapiens), sequence (Q07343 whole entry, looked up): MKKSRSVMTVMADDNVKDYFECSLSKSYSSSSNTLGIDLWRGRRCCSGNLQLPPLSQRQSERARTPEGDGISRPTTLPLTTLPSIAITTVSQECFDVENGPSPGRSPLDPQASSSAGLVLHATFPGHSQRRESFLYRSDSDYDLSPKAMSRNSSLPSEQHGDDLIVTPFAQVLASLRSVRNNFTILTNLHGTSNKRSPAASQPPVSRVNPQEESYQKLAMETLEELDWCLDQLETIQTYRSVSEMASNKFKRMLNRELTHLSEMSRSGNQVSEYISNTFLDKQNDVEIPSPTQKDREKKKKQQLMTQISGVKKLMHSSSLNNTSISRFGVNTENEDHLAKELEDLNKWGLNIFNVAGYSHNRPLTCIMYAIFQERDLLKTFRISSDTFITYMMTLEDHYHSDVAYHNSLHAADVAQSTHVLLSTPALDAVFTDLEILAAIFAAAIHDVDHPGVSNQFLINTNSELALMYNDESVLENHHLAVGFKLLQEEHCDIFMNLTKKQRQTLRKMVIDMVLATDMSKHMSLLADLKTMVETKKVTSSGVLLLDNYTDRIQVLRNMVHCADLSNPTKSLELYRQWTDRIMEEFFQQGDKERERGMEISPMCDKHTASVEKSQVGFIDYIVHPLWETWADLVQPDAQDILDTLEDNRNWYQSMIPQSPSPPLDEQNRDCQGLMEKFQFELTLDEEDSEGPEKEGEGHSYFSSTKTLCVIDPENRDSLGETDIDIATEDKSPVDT
Cytochrome P450 1A2 (Homo sapiens), sequence (P05177 whole entry, looked up): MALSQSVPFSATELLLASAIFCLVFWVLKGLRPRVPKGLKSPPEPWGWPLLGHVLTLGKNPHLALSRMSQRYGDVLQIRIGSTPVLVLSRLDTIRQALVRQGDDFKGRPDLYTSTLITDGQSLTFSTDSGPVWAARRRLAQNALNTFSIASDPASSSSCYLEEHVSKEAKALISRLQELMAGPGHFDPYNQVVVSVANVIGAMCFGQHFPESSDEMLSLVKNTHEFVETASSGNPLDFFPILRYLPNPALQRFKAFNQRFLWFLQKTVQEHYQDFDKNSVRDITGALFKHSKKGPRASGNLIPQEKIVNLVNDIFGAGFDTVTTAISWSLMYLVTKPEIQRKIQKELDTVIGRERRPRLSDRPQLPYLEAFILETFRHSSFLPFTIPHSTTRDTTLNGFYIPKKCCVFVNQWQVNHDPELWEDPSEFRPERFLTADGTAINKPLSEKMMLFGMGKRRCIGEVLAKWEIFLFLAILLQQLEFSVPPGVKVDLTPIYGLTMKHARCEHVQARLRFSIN
Dual specificity protein kinase CLK4 (Homo sapiens), sequence (Q9HAZ1 whole entry, looked up): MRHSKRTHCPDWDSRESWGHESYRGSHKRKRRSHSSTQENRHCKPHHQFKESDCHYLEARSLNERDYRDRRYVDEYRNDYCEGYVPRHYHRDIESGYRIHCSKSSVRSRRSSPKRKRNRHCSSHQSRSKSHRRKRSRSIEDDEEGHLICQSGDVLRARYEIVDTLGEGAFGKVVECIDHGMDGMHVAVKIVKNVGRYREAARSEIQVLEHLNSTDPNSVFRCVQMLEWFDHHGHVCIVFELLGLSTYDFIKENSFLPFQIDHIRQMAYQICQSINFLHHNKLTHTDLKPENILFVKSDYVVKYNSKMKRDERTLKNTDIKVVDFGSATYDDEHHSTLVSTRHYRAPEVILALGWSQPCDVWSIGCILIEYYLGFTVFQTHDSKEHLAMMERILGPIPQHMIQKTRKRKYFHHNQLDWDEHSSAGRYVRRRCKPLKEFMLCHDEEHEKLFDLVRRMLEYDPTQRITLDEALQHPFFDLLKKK
Cytochrome P450 3A4 (Homo sapiens), sequence (P08684 whole entry, looked up): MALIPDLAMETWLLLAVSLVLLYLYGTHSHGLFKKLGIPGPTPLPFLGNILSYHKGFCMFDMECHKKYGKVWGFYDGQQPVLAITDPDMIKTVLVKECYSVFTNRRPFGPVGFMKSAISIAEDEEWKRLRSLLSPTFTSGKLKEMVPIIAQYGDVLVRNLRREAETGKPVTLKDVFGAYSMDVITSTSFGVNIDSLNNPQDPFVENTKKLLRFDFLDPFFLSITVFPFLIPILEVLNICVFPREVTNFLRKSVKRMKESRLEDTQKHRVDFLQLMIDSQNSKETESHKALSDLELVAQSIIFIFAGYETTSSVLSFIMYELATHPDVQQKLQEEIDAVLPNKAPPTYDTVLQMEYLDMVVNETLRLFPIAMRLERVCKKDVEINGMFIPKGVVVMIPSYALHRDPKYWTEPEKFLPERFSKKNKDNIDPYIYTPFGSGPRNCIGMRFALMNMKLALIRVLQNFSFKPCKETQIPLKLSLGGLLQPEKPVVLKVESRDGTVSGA
Lysosomal acid glucosylceramidase (Homo sapiens), sequence (P04062 whole entry, looked up): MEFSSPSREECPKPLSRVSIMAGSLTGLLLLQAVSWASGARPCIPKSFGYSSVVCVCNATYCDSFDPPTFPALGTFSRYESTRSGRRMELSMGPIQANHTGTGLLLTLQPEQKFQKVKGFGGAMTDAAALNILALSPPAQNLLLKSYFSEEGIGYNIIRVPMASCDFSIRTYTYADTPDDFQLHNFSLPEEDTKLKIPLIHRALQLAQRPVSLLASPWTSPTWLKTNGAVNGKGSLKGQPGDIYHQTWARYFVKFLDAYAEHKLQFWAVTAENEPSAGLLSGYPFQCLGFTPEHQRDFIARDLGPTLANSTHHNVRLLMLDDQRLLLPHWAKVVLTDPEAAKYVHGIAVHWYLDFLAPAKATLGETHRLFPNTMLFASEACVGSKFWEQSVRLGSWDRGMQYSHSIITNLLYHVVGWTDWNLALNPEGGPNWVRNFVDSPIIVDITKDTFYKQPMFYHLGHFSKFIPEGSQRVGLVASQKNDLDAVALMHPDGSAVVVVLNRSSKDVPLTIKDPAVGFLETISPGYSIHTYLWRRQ
Glucocorticoid receptor (Homo sapiens), sequence (P04150 whole entry, looked up, the tested form may be a part): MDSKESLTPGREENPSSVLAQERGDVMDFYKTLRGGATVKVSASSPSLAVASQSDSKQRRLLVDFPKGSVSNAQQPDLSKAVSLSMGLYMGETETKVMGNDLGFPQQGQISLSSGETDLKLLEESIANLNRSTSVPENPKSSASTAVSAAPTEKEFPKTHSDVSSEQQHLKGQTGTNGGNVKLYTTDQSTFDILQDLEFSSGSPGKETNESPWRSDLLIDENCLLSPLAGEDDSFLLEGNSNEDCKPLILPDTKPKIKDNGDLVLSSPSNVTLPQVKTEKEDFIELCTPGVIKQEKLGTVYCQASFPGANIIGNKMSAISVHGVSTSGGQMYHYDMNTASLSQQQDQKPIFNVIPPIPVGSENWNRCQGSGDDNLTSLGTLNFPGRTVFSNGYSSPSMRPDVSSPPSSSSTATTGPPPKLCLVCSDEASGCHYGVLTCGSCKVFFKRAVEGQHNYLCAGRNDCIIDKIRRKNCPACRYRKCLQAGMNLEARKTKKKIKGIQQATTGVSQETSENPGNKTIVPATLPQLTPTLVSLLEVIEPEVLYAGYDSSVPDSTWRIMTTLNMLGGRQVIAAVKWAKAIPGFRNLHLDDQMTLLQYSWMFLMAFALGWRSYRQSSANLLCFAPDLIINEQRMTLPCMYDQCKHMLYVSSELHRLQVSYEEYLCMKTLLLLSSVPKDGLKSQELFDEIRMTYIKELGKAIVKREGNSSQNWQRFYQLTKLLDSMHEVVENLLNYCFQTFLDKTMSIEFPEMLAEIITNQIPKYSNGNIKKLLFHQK
Ubiquitin carboxyl-terminal hydrolase 1 (Homo sapiens), sequence (O94782 whole entry, looked up): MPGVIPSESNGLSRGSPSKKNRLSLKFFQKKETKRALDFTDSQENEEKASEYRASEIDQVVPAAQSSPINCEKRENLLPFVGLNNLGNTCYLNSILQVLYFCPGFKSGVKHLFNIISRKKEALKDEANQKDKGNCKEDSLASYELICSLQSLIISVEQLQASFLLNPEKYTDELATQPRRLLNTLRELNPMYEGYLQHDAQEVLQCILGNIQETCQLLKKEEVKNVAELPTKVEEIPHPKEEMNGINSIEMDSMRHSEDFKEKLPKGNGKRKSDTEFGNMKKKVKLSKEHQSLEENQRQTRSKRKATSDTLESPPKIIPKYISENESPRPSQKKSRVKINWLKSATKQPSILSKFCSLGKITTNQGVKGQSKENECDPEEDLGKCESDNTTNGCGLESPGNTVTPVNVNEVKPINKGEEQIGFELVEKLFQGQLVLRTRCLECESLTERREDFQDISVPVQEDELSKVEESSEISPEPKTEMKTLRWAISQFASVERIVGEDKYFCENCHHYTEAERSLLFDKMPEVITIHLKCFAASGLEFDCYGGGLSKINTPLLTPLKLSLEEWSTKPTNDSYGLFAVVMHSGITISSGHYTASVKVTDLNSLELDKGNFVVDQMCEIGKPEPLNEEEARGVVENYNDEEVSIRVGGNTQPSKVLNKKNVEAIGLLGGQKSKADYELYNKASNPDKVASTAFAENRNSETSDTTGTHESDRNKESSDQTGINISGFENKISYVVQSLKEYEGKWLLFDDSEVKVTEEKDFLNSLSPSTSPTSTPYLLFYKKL
Cytochrome P450 2D6 (Homo sapiens), sequence (P10635 whole entry, looked up): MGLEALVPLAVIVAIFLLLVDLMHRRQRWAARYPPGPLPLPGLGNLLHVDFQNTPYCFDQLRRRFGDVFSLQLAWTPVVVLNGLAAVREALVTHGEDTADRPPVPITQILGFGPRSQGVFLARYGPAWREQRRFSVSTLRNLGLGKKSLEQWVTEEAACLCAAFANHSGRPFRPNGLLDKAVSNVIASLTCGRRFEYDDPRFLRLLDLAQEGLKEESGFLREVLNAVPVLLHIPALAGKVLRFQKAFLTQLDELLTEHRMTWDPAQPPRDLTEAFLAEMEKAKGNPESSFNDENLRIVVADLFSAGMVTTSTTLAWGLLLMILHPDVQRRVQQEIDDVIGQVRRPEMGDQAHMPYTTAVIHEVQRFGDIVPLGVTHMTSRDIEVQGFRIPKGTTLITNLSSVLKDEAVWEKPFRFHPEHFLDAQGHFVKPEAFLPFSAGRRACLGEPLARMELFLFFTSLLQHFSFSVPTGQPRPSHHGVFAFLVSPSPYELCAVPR

Cn1c(=O)c(-c2cccs2)nc2cnc(OCc3ccccc3)nc21
29.6%: max response [9, 21]
inactive: Potency [1] > 11.4 µM | activity change, negative = inhibition [2] 16% | activity change, negative = inhibition [4] 22.3% | Potency [5] > 9.22 µM | Potency [6] > 46 µM | outcome [7] | Potency [8] | activity change, negative = inhibition [9] 6.88% | Potency [10] | Potency [11] | Potency [12] | Potency [13] | Potency [14]
20.6%: max response [9, 20]
active: Potency [3] 7.94 µM

Cc1ccccc1-c1ccc2ncnc(NC3CC3)c2c1
inactive: Potency [1] > 11.4 µM | activity change, negative = inhibition [2] 5.4% | activity change, negative = inhibition [4] 3.53% | Potency [5] > 46 µM | Potency [6] > 46 µM | outcome [7] | Potency [16] | activity change, negative = inhibition [9] -3.61% | Potency [13] | Potency [14]
-0.878%: max response [9, 21]
active: Potency [3] 0.126 µM | Potency [15] 3.16 µM | Potency [17] 7.94 µM | Potency [18] 1.26 µM | Potency [10] 11.2 µM | Potency [11] 7.08 µM | Potency [12] 12.6 µM
4.35%: max response [9, 20]

CN(Cc1ccco1)c1ncncc1-c1ccoc1
28.4%: max response [9, 21]
active: Potency [3] 15.8 µM
inactive: Potency [1] > 11.4 µM | activity change, negative = inhibition [2] -12.2% | activity change, negative = inhibition [4] -18.1% | activity, negative = inhibition [19] -2% | Potency [6] > 46 µM | outcome [7] | Potency [8] | Potency [16] | activity change, negative = inhibition [9] 6.13% | Potency [10] | Potency [11] | Potency [12] | Potency [13] | Potency [14]
22.8%: max response [9, 20]

Cn1cc(-c2nc3cnc(Oc4ccccc4)nc3n(C)c2=O)c2ccccc21
14.6%: max response [9, 20]
active: Potency [3] 12.6 µM
18.4%: max response [9, 21]
inactive: Potency [1] > 11.4 µM | activity change, negative = inhibition [2] 0.766% | activity change, negative = inhibition [4] -2.6% | activity, negative = inhibition [19] 24.9% | Potency [5] > 9.22 µM | outcome [7] | activity change, negative = inhibition [9] -0.452% | Potency [10] | Potency [11] | Potency [12] | Potency [13] | Potency [14]

CN1CCN(c2ncncc2-c2ccc(C(=O)N(C)C)cc2)CC1
12.3%: max response [9, 20]
11.3%: max response [9, 21]
inactive: Potency [1] > 11.4 µM | activity change, negative = inhibition [2] 14.8% | activity change, negative = inhibition [4] 4.17% | Potency [5] > 46 µM | Potency [6] > 46 µM | outcome [7] | Potency [8] | activity change, negative = inhibition [9] 1.02% | Potency [10] | Potency [11] | Potency [12] | Potency [13] | Potency [14]
active: Potency [3] 15.8 µM | Potency [17] 0.251 µM

CC(=O)NCCNc1cc(-c2ccccc2C(F)(F)F)ncn1
inactive: Potency [1] > 11.4 µM | activity change, negative = inhibition [2] 9.07% | activity change, negative = inhibition [4] 15.3% | activity, negative = inhibition [19] 6.62% | Potency [5] > 46 µM | outcome [7] | Potency [8] | activity change, negative = inhibition [9] 0.0704% | Potency [10] | Potency [11] | Potency [12] | Potency [13] | Potency [14]
active: Potency [3] 25.1 µM
3.95%: max response [9, 21]
5.19%: max response [9, 20]
